Results as given in PubChem BioAssay (Tox21).
Several values for one entry are separate records, joined by “and”; a condition that tells them apart may be missing. Identical values can stand only once. Inconclusive results are not listed. The source holds several records for some structures; these can differ, active in one and inactive in another. Activity calls are given as the source filed them. Calls follow the shape of the dose curve; as a rule, active = well fitted activation curve with a large enough effect in the repeat runs; inconclusive = weak or mixed curves; inactive = flat fitted curve, though single readings scatter.

assay: A CellTox Green Cytotoxicity Assay to monitor cytotoxicity in HEK293 cells - 24 hour (AID 1224875); details: CellTox Green fluorescence; series mostly up to 76.8 µM; activity change: at the top concentration
In short: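 Seeding of HEK293 cells together with cytotoxicity dye preceded a 5 h incubation at 37 C/5% CO2. Test compounds in DMSO were then added and fluorescence monitored across 40 h.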
% is scaled to controls: 0 for no effect and ±100 for the full control effect; potency is read from the fitted curve at half-maximal effect.
Also: nearly all actives have a fitted effect of over 45% in size.

Row | SMILES | Potency | activity change
1 | CCCCCCCCCCCCCCCCCCn1cc[n+](C)c1 | 21.7 µM (active) | –
2 | COC[C@H](C)N(C(=O)CCl)c1c(C)csc1C | – | 0.685% (inactive)
3 | C[C@H]1CC[C@@H]2[C@@H](C)[C@H]3[C@H](C[C@H]4[C@@H]5CC=C6CC(O[C@@H]7O[C@H](CO)[C@H](O)[C@H](O[C@@H]8O[C@H](CO)[C@@H](O)[C@H](O)[C@H]8O)[C@H]7O[C@H]7O[C@@H](C)[C@H](O)[C@@H](O)[C@H]7O)CC[C@]6(C)[C@H]5CC[C@]34C)N2C1 (stereo partly specified) | 4.51 µM (active) | –
4 | Cc1cc(C)cc(OP(=O)(Oc2cc(C)cc(C)c2)Oc2cc(C)cc(C)c2)c1 | – | -2.16% (inactive)
5 | Cc1ccc(C(=O)Cl)cc1 | – | -0.382% (inactive)
6 | COP(N)(=S)OC | – | -9.34% (inactive)
7 | NNC(=O)c1ccccc1 | – | -7.46% (inactive)
8 | CCN | – | 12.5% (inactive)
9 | N#Cc1ccccc1N | – | -3% (inactive)
10 | CN(CCCC(O)c1cccnc1)N=O (stereo unspecified) | – | -6.02% (inactive)
11 | S=C=Nc1cccc2ccccc12 | – | -3.28% (inactive)
12 | O=C(CCCN1CCC2(CC1)C(=O)NCN2c1ccccc1)c1ccc(F)cc1 | – | 4.46% [at 35.3 µM, stronger effect = higher value] (inactive)
13 | CC(C)(C)OO | – | -12.1% (inactive)
14 | C[C@]12CC[C@@H]3c4ccc(OC(=O)N(CCCl)CCCl)cc4CC[C@H]3[C@@H]1CC[C@@H]2O | – | -7.44% [at 35.3 µM, stronger effect = higher value] (inactive)
15 | ClCCN1CCOCC1 | – | -8.22% (inactive)
16 | [Hg+2].[I-].[I-] | 24.5 µM (active) | –
17 | Cl/C=C\CCl | – | 24.1% (inactive)
18 | CC(O)C#N (stereo unspecified) | – | -3.64% (inactive)
19 | c1ccc(OCC2CO2)cc1 (stereo unspecified) | – | -11.7% (inactive)

Row | SMILES | Potency | activity change
20 | ClC1=C(Cl)[C@]2(Cl)[C@@H]3[C@@H]4C[C@@H]([C@H]5O[C@@H]45)[C@@H]3[C@@]1(Cl)C2(Cl)Cl | 49 µM (active) | –
21 | CCOCCOC(C)=O | – | -1.3% (inactive)
22 | CCC[CH2][Sn]([CH2]CCC)([CH2]CCC)[O]C(=O)c1ccccc1 | 1.95 µM (active) | –
23 | CCCCCCCCCCBr | – | -8.14% (inactive)
24 | Oc1ccc(I)cc1 | – | 8.02% (inactive)
25 | O=c1[nH]c2ccccc2n1CCCN1CCC(n2c(=O)[nH]c3cc(Cl)ccc32)CC1 | – | 3.39% [at 35.3 µM, stronger effect = higher value] (inactive)
26 | Cc1cc(Cl)ccc1O[C@H](C)C(=O)O | – | -17% (inactive)
27 | CCCCCCCCCCCCCN1CC(C)OC(C)C1 (stereo unspecified) | – | 11.5% (inactive)
28 | O=c1ssc(Cl)c1Cl | 38.9 µM (active) | –
29 | C[C@@H](Oc1ccc(Cl)cc1Cl)C(=O)O | – | 1.75% (inactive)
30 | COP(=O)(CCC(=O)NCO)OC | – | -2.04% (inactive)
31 | C=COCCCl | – | 2.62% (inactive)
32 | CNC(C)Cc1ccc2c(c1)OCO2 (stereo unspecified) | – | 0.993% (inactive)
33 | CCCSP(=O)(OCC)SCCC | – | 1.42% (inactive)
34 | CCS(=O)(=O)c1cccnc1S(=O)(=O)NC(=O)Nc1nc(OC)cc(OC)n1 | – | -12.4% (inactive)
35 | CCCCCCCCCCCCCCCC[N+](C)(C)C | 23.7 µM (active) and 43.6 µM (active) and 19 µM (active) | –
36 | O=c1[nH]c2ccccc2n1C1CCN(CCCC(c2ccc(F)cc2)c2ccc(F)cc2)CC1 | – | 2.7% [at 35.3 µM, stronger effect = higher value] (inactive)
37 | CCOP(=S)(OCC)SCS(=O)(=O)C(C)(C)C | – | 9.64% (inactive)
38 | CC(=O)Nc1ccc2c(c1)Cc1ccccc1-2 | – | -1.3% (inactive)

assay: A CellTox Green Cytotoxicity Assay to monitor cytotoxicity in HepG2 cells - 16 hour (AID 1224876); details: CellTox Green fluorescence; series mostly up to 76.8 µM; cytotoxicity increase: at the top concentration
In short: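 Nonlytic assay: viable cells exclude the dye, so fluorescence scales with cell death. HepG2 at 600 cells/well, compounds added after 5 h, signal read across 40 h.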

Row | SMILES | Potency | cytotoxicity increase
39 | CCCCCCCCCCCCCCCCCCn1cc[n+](C)c1 | 38.7 µM (active) | –
40 | COC[C@H](C)N(C(=O)CCl)c1c(C)csc1C | – | 0.691% (inactive)
41 | C[C@H]1CC[C@@H]2[C@@H](C)[C@H]3[C@H](C[C@H]4[C@@H]5CC=C6CC(O[C@@H]7O[C@H](CO)[C@H](O)[C@H](O[C@@H]8O[C@H](CO)[C@@H](O)[C@H](O)[C@H]8O)[C@H]7O[C@H]7O[C@@H](C)[C@H](O)[C@@H](O)[C@H]7O)CC[C@]6(C)[C@H]5CC[C@]34C)N2C1 (stereo partly specified) | 22.6 µM (active) | –
42 | Cc1cc(C)cc(OP(=O)(Oc2cc(C)cc(C)c2)Oc2cc(C)cc(C)c2)c1 | – | -11.4% (inactive)
43 | Cc1ccc(C(=O)Cl)cc1 | – | -0.309% (inactive)
44 | COP(N)(=S)OC | – | 1.93% (inactive)
45 | NNC(=O)c1ccccc1 | – | -4.64% (inactive)
46 | CCN | – | -0.361% (inactive)
47 | N#Cc1ccccc1N | – | 0.527% (inactive)
48 | CN(CCCC(O)c1cccnc1)N=O (stereo unspecified) | – | -18.2% (inactive)
49 | S=C=Nc1cccc2ccccc12 | – | 14.1% (inactive)
50 | O=C(CCCN1CCC2(CC1)C(=O)NCN2c1ccccc1)c1ccc(F)cc1 | – | -3.76% [at 35.3 µM] (inactive)
51 | CC(C)(C)OO | – | 4.46% (inactive)
52 | C[C@]12CC[C@@H]3c4ccc(OC(=O)N(CCCl)CCCl)cc4CC[C@H]3[C@@H]1CC[C@@H]2O | – | 3.37% [at 35.3 µM] (inactive)
53 | ClCCN1CCOCC1 | – | -12.3% (inactive)
54 | [Hg+2].[I-].[I-] | 12.3 µM (active) | –
55 | Cl/C=C\CCl | – | -4.16% (inactive)
56 | CC(O)C#N (stereo unspecified) | – | -0.365% (inactive)
57 | c1ccc(OCC2CO2)cc1 (stereo unspecified) | – | -12.8% (inactive)

Row | SMILES | Potency | cytotoxicity increase
58 | ClC1=C(Cl)[C@]2(Cl)[C@@H]3[C@@H]4C[C@@H]([C@H]5O[C@@H]45)[C@@H]3[C@@]1(Cl)C2(Cl)Cl | 54.9 µM (active) | –
59 | CCOCCOC(C)=O | – | -0.912% (inactive)
60 | CCC[CH2][Sn]([CH2]CCC)([CH2]CCC)[O]C(=O)c1ccccc1 | 0.692 µM (active) | –
61 | CCCCCCCCCCBr | – | 15.7% (inactive)
62 | Oc1ccc(I)cc1 | – | 6.15% (inactive)
63 | O=c1[nH]c2ccccc2n1CCCN1CCC(n2c(=O)[nH]c3cc(Cl)ccc32)CC1 | – | 14.9% [at 35.3 µM] (inactive)
64 | Cc1cc(Cl)ccc1O[C@H](C)C(=O)O | – | -9.62% (inactive)
65 | CCCCCCCCCCCCCN1CC(C)OC(C)C1 (stereo unspecified) | – | -0.703% (inactive)
66 | O=c1ssc(Cl)c1Cl | 19.5 µM (active) | –
67 | C[C@@H](Oc1ccc(Cl)cc1Cl)C(=O)O | – | -2.58% (inactive)
68 | COP(=O)(CCC(=O)NCO)OC | – | -1.87% (inactive)
69 | C=COCCCl | – | -4.96% (inactive)
70 | CNC(C)Cc1ccc2c(c1)OCO2 (stereo unspecified) | – | -9.51% (inactive)
71 | CCCSP(=O)(OCC)SCCC | – | 5.21% (inactive)
72 | CCS(=O)(=O)c1cccnc1S(=O)(=O)NC(=O)Nc1nc(OC)cc(OC)n1 | – | 1.77% (inactive)
73 | CCCCCCCCCCCCCCCC[N+](C)(C)C | 23.7 µM (active) and 49 µM (active) and 23.9 µM (active) | –
74 | O=c1[nH]c2ccccc2n1C1CCN(CCCC(c2ccc(F)cc2)c2ccc(F)cc2)CC1 | 49 µM (active) and inactive | –
75 | CCOP(=S)(OCC)SCS(=O)(=O)C(C)(C)C | – | -2.08% (inactive)
76 | CC(=O)Nc1ccc2c(c1)Cc1ccccc1-2 | – | -10.2% (inactive)
